High-throughput results as filed in PubChem.
Sampled rows, rich in hits. Any-hit rate of the full collection: about 6.8%.
C diff growth: C. difficile growth inhibitors, primary screen, HTS | growth activity, negative = inhibition, % at 16 µg/mL (by protocol) | actives 0.25% (n = 86,000) | Clostridium difficile clinical isolate growth, OD600, 24 h; active compounds read low;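 active = mean growth activity at or below -80% and every replicate also at or below -80%; inconclusive = mean at or below -80% but some replicate above -80%; inactive = mean growth activity above -80%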
Pf Dd2 growth: P. falciparum Dd2 growth inhibitors, primary screen, SYBR Green fluorescence, single dose replicates. activity change, % at 10 µM. actives 2.3% (n = 94,000). 72 h; active compounds read low; in the data active = activity change below about -80%; inconclusive = no clear call, values can overlap the other calls
T cruzi growth-1: T. cruzi intracellular proliferation inhibitors, primary screen, cell-based, beta-gal Tulahuen parasites, NIH3T3 host, luminescence | actives 5.9% (n = 77,000) | inhibition, % at 8.34 µM | T. cruzi beta-gal in NIH3T3, GalScreen luminescence, 90 h | AID 624255, 2012;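 active = mean inhibition above about 93%, with at least 55% of replicates each passing it, limit read from the data, passing the limit was not always enough; inconclusive = only one of those two conditions holds; inactive = neither condition holds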
T cruzi growth-2: T. cruzi intracellular proliferation inhibitors, confirmation, cell-based, NIH3T3 host, beta-gal parasite, luminescence, cherry-pick. T. cruzi beta-gal in NIH3T3, GalScreen luminescence, 90 h. inhibition, % at 8.35 µM. actives 72% (n = 5,600). shares compounds with T cruzi growth-1;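 active = mean replicate inhibition above about 95% and at least 55% of replicates individually reaching it, limit read from the data; inconclusive = only one of the two criteria is met; inactive = neither criterion is met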
T cruzi growth-3: inhibitors of intracellular T. cruzi replication, confirmation, NIH3T3 host cells, beta-gal parasites, cherry-pick, set 2 | shares compounds with T cruzi growth-1 | T. cruzi beta-gal in NIH3T3, GalScreen luminescence, 90 h | inhibition, % at 2.09 µM | actives 21% (n = 5,600) | AID 651740, 2012;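 active = mean inhibition above about 95%, with at least 55% of replicates also reaching it, limit read from the data; inconclusive = meets just one of the two conditions; inactive = meets neither condition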
NIH3T3 tox: cytotoxicity in mouse NIH/3T3 fibroblasts, confirmation, cytotoxicity control for T. cruzi proliferation inhibitor project, cell-based, cherry-pick, single point; shares compounds with T cruzi growth-1; NIH/3T3 viability, CellTiter-Glo ATP luminescence, 90 h; cytotoxicity (signal decrease), % at 8.35 µM; actives 14% (n = 5,600);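 active = mean signal decrease across replicates above about 35% based on untreated-well scatter, with enough replicates individually passing, limit read from the data; inconclusive = no rule stated though some were filed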
3T3 cytotox 2: NIH/3T3 fibroblast cytotoxicity, confirmation, cytotoxicity control, cell-based, cherry-pick, single point, set 2. actives 56% (n = 5,600). NIH/3T3 viability, CellTiter-Glo ATP luminescence, 90 h. AID 651744, 2012. inhibition, % at 24.9 µM. shares compounds with T cruzi growth-1;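 active = mean loss of cell viability signal at or above a set limit, and enough replicates individually reaching it; inconclusive = meets only the mean limit or only the replicate share; inactive = meets neither condition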
Of the large screens only hits and unclear results are named; the others gave an inactive call (follow-up assays come after a bar, where shown).

O=C(Nc1ccc(F)cc1)N[C@H]1CC[C@H](CCNS(=O)(=O)c2cccc(Cl)c2)O[C@H]1CO	none
Cn1cnc(S(=O)(=O)N2CCCCN3[C@H](CO)[C@H](c4ccc(C#CC5CCCC5)cc4)[C@H]3C2)c1	T cruzi growth-1 110.8 | T cruzi growth-2 95.2 | T cruzi growth-3 inactive | NIH3T3 tox inactive | 3T3 cytotox 2 105.2
COc1ccc(NC(=O)Nc2ccc3c(c2)C(=O)N([C@@H](C)CO)C[C@H](C)[C@H](CN(C)Cc2ccc4c(c2)OCO4)OCCCC[C@@H](C)O3)cc1	T cruzi growth-1 103 | T cruzi growth-2 103 | T cruzi growth-3 inactive | NIH3T3 tox inactive | 3T3 cytotox 2 inactive
CC(C)NC(=O)N(C)C[C@H]1Oc2c(NC(=O)c3nc4ccccc4s3)cccc2C(=O)N([C@@H](C)CO)C[C@H]1C	none
OC[C@H]1[C@@H](c2ccc(Br)cc2)[C@@H]2CN(Cc3ccccn3)CCCCN12	none
COc1cccc(CN2CCCCN3[C@H](CO)[C@H](c4ccc(-c5cccc(C#N)c5)cc4)[C@@H]3C2)c1	T cruzi growth-1 111 | T cruzi growth-2 108 | T cruzi growth-3 101 | NIH3T3 tox inactive | 3T3 cytotox 2 102
O=C(c1ccc2c(c1)OCO2)N1CC[C@@H]2[C@H]1c1cc(-c3ccc(F)cc3)ccc1N[C@@H]2CO	none
C[C@H]1CN([C@@H](C)CO)C(=O)Cc2cc(NC(=O)C3CC3)ccc2O[C@@H]1CN(C)Cc1ccc2c(c1)OCO2	none
Cc1noc(C)c1S(=O)(=O)Nc1ccc2c(c1)C(=O)N([C@H](C)CO)C[C@@H](C)[C@@H](CN(C)Cc1ccc(C(F)(F)F)cc1)OCCCC[C@@H](C)O2	none (no result: C diff growth)
CN1c2ccc(-c3cccc(C#N)c3)cc2[C@@H]2[C@@H](CCN2S(=O)(=O)c2ccccc2F)[C@H]1CO	none
N#Cc1ccc(-c2ccc3c(c2)[C@@H]2[C@@H](CCN2Cc2cncnc2)[C@@H](CO)N3)cc1	none
Cc1ccccc1S(=O)(=O)N1CCCCN2[C@H](C1)[C@H](c1ccc(-c3cncnc3)cc1)[C@@H]2CO	T cruzi growth-1 101.8 | T cruzi growth-2 99.6 | T cruzi growth-3 inactive | NIH3T3 tox inactive | 3T3 cytotox 2 inactive
Cc1cc(C(=O)Nc2ccc3c(c2)C(=O)N(C)[C@H]2CC[C@H](CC(=O)NC4CCCC4)O[C@H]2CO3)no1	none
CN(C)CC#Cc1ccc([C@H]2[C@@H](CO)N3CCCCN(C(=O)C4CC4)C[C@H]23)cc1	T cruzi growth-1 101.9 | T cruzi growth-2 inactive | T cruzi growth-3 inactive | NIH3T3 tox inactive | 3T3 cytotox 2 35.6
CCS(=O)(=O)NCC[C@@H]1CC[C@@H](NC(=O)C2CCC2)[C@@H](CO)O1	none (no result: T cruzi growth-1)
CN(C)c1ccc2c(c1)[C@H]1C[C@H](CC(=O)NCc3ccc4c(c3)OCO4)O[C@@H](CO)[C@H]1O2	none (no result: C diff growth)
O=C(O)[C@H]1[C@H](CO)[C@H]2Cn3c(ccc(C4=CCCCC4)c3=O)[C@H]2N1C(=O)Cc1cccnc1	none (no result: T cruzi growth-1)
CCC(=O)N1CC[C@@H]2[C@@H](CO)Nc3ccc(C#Cc4ccccc4)cc3[C@@H]21	none
C[C@H](CO)N1C[C@H](C)[C@H](CN(C)Cc2ccccc2)Oc2ccc(N(C)C)cc2CC1=O	none
CC(C)CC#Cc1ccc([C@@H]2[C@H]3CN(C(=O)Nc4ccccc4)CCCCN3[C@H]2CO)cc1	none
O=C(c1cccnc1)N1CCCCN2[C@H](CO)[C@H](c3ccc(C#Cc4ccccc4)cc3)[C@@H]2C1	T cruzi growth-1 101 | T cruzi growth-2 110 | T cruzi growth-3 inactive | NIH3T3 tox 61 | 3T3 cytotox 2 43
COCC#Cc1ccc2c(c1)O[C@H](CN(C)CC1CCOCC1)[C@H](C)CN([C@H](C)CO)S2(=O)=O	none
C[C@@H]1CN([C@H](C)CO)S(=O)(=O)c2ccc(C#Cc3ccc(F)cc3)cc2O[C@H]1CN(C)S(C)(=O)=O	T cruzi growth-1 97 | T cruzi growth-2 98 | T cruzi growth-3 inactive | NIH3T3 tox inconclusive | 3T3 cytotox 2 55
O=C(Nc1ccccc1)N1CCCCN2[C@H](CO)[C@@H](c3ccc(C#Cc4ccccc4)cc3)[C@H]2C1	none
COCC#Cc1cnc2c(c1)C(=O)N([C@@H](C)CO)C[C@@H](C)[C@H](CN(C)Cc1ccc(-c3ccccc3)cc1)O2	T cruzi growth-1 120 | T cruzi growth-2 109 | T cruzi growth-3 inactive | NIH3T3 tox 46 | 3T3 cytotox 2 106
C[C@H](CO)N1C[C@H](C)[C@H](CN(C)S(=O)(=O)c2cn(C)cn2)Oc2ccc(NC(=O)CCN3CCOCC3)cc2CC1=O	none
CC(C)C#Cc1ccc2c(c1)O[C@H](CN(C)C(=O)C1CCCCC1)[C@H](C)CN([C@H](C)CO)S2(=O)=O	T cruzi growth-1 100.4 | T cruzi growth-2 107.7 | T cruzi growth-3 inactive | NIH3T3 tox inactive | 3T3 cytotox 2 104.9
CCCC#Cc1ccc2c(c1)O[C@@H](CN(C)Cc1ccccn1)[C@H](C)CN([C@@H](C)CO)S2(=O)=O	T cruzi growth-1 107.4 (no result: Pf Dd2 growth) | T cruzi growth-2 95.7 | T cruzi growth-3 inactive | NIH3T3 tox 64.4 | 3T3 cytotox 2 92.8
CO[C@H]1CN(C)C(=O)c2cc(NC(=O)C3CC3)ccc2OC[C@@H](C)N(C(=O)c2cnccn2)C[C@@H]1C	none (no result: C diff growth)
CC(C)C#Cc1cnc2c(c1)C(=O)N([C@@H](C)CO)C[C@H](C)[C@@H](CN(C)Cc1cncnc1)O2	T cruzi growth-1 97.4 | T cruzi growth-2 98.6 | T cruzi growth-3 inactive | NIH3T3 tox inactive | 3T3 cytotox 2 inactive
C[C@@H]1CN([C@H](C)CO)C(=O)c2cc(N(C)C)ccc2O[C@H]1CN(C)Cc1ccc(Oc2ccccc2)cc1	none
CN(C)CC#Cc1ccc([C@@H]2[C@@H](CO)N3CCCCN(CC4CC4)C[C@@H]23)cc1	none
COc1ccccc1-c1ccc([C@@H]2[C@@H](C#N)N(C(=O)NC3CCCCC3)[C@@H]2CO)cc1	none
COc1ccc([Si](C)(C)[C@H]2[C@H](CCn3cc(CCO)nn3)O[C@@]3(C(=O)N(Cc4cccc(N5CCOC5=O)c4)c4ccccc43)[C@@H]2C)cc1	none (no result: Pf Dd2 growth, T cruzi growth-1)
CCCNC(=O)N1[C@H](C#N)[C@H](c2ccccc2C2=CCCCC2)[C@@H]1CO	none (no result: T cruzi growth-1)
O=C(c1ccc(F)cc1)N1CC(=O)N2[C@H](C1)[C@H](c1ccc(C3=CCCC3)cc1)[C@@H]2CO	none (no result: T cruzi growth-1)
C[C@H](CO)N1C[C@H](C)[C@@H](CN(C)CC2CCCCC2)OCCCC[C@H](C)Oc2ccc(NC(=O)Nc3cccc4ccccc34)cc2C1=O	none
C[C@H](CO)N1C[C@H](C)[C@@H](CN(C)C(=O)NC2CCCCC2)OCCCC[C@H](C)Oc2ccc(N(C)C)cc2C1=O	none (no result: Pf Dd2 growth)
CCCNC(=O)N1C[C@H](O)COC[C@H]2O[C@H](CC(=O)N3CCOCC3)CC[C@@H]21	none (no result: C diff growth)
